Reference: PubChem BioAssay (Tox21)
Several values for one entry are separate records, joined by “and”; a condition that tells them apart may be missing. Identical values can stand only once. Results filed as inconclusive are left out. Where a call stands in place of a potency, no number is given. Activity calls are given as the source filed them. Calls come from the whole dose curve; as a rule, active = well fitted cell-killing curve with a large enough effect in the repeat runs (not every such curve was filed as active); inconclusive = weak or mixed curves, or effect the other way; inactive = no such curve, though single readings can be large or run the other way.

assay: qHTS assay to identify small molecule antagonists of the estrogen related receptor signaling pathway with the pleiotropic PPARgamma coactivator (PGC) from Tox21 10K library - cell viability counter screen (AID 1224840); conditions: PGC/ERR reporter cells viability, CellTiter-Fluor, 17.5 h; series mostly up to 92.4 µM; viability change, negative = cytotoxic: at the top concentration; note: nearly all actives have a fitted effect of over 40% in size
Text: National Center for Advancing Translational Sciences [NCATS]
NIH Chemical Genomics Center [NCGC]
U.S. Environmental Protection Agency [EPA]
National Institutes of Environmental Health Sciences [NIEHS]
National Toxicology Program [NTP]
U.S. Food and Drug Administration [FDA]
Estrogen related receptors (ERRs), the first orphan nuclear receptors discovered, play an important role in the control of cellular energy metabolism. ERRs are required for high-energy production in response to the environmental challenges. The pleiotropic PPARgamma coactivator (PGC) is a major partner of ERR and a key regulator in energy homeostasis. Together they have been implicated in the etiology of metabolic disorders such as Type 2 diabetes and metabolic syndrome. ERR-alpha was also identified as an adverse marker for breast cancer progression; ERR-alpha-positive tumors have a poor prognosis. To screen and to identify environmental compounds that perturb the ERR and PGC/ERR signaling pathways could provide valuable information for potential therapeutic or preventive measures in the treatment of metabolic disease. To differentiate true PGC/ERR antagonists or agonist from cytotoxic substances, the assay is multiplexed with cell viability assay.
Tox21 Assay Protocol Summary:
The PGC/ERR cells were dispensed at 2,000 cells/5 ul/well in 1536-well white plates using a Multidrop dispenser. After the assay plates were incubated at a 37 C/5% CO2 incubator for 6 hours, 23 nL of compounds dissolved in DMSO, positive and negative controls or DMSO only was transferred to the assay plate by a pin tool. The plates were incubated at 37 C for 17.5 hours. 1 ul/well of CellTiter-Fluor reagent was added into the assay plates using a Flying Reagent Dispenser. After 30-minute incubation at 37 C/5% CO2, the fluorescence intensity in the plates was measured using a ViewLux plate reader.
Potency is the fitted concentration of half-maximal effect.

| SMILES | Potency | viability change, negative = cytotoxic |
| --- | --- | --- |
| CC(C(=O)O)c1cccc(C(=O)c2ccccc2)c1 (stereo not given) | inactive |  |
| O=CCCCC=O | inactive |  |
| CCC(C)OC(=O)c1ccc(O)cc1 (stereo not given) | inactive |  |
| c1ccc2c(c1)c1cccc3ccc4cccc2c4c31 | inactive |  |
| CCCC(=O)O | inactive |  |
| COc1ccc(OC)c(C(O)CNC(=O)CN)c1 (stereo not given) | inactive |  |
| CCCc1c(OCCCCc2nn[nH]n2)ccc(C(C)=O)c1O | inactive |  |
| COc1cc([C@@H]2c3cc4c(cc3[C@H](O)[C@H]3COC(=O)[C@H]23)OCO4)cc(OC)c1OC |  | -33.1% [at 42.5 µM] (inactive) |
| O=C(/C=C/C=C/c1ccc2c(c1)OCO2)N1CCCCC1 | inactive |  |
| COC(=O)Nc1nc2ccc(S(=O)c3ccccc3)cc2[nH]1 (stereo not given) |  | -14.1% [at 42.5 µM] (inactive) |
| CCCCC(CC)COC(=O)c1ccc(N(C)C)cc1 (stereo not given) | inactive |  |
| COC(=O)CCC(=O)OC | inactive |  |
| CC(=O)O[C@]1(C(C)=O)CC[C@H]2[C@@H]3C=C(Cl)C4=CC(=O)[C@@H]5C[C@@H]5[C@]4(C)[C@H]3CC[C@@]21C | inactive |  |
| Nc1ncnc2nc[nH]c12 | inactive |  |
| Cc1c(OCC(F)(F)F)ccnc1CS(=O)c1nc2ccccc2[nH]1 (stereo not given) |  | -8.06% [at 42.5 µM] (inactive) |
| O=Cc1ccccc1O | inactive |  |
| CCCCC(CC)COP(=O)(OCC(CC)CCCC)OCC(CC)CCCC (stereo not given) | inactive |  |
| CC(=O)CC/C=C(\C)CCC=C(C)C | inactive |  |
| NNc1ccc(C(=O)O)cc1 | inactive |  |
| CC(C)OC=O | inactive |  |

| SMILES | Potency | viability change, negative = cytotoxic |
| --- | --- | --- |
| C[Si](C)(C)O[Si](C)(C)C | inactive |  |
| CC(C)=CCC/C(C)=C\CO | inactive |  |
| Cc1c(C(N)=O)cc([N+](=O)[O-])cc1[N+](=O)[O-] | inactive |  |
| O=c1oc(=O)c2cc3c(=O)oc(=O)c3cc12 | inactive |  |
| Oc1ccc(O)cc1 | inactive |  |
| O=C(OCc1ccccc1)c1ccccc1O | inactive |  |
| CCC(C)(O)CCCC(C)C (stereo not given) | inactive |  |
| Nc1ccc(Nc2ccccc2)cc1 |  | -28% (inactive) |
| Cc1cccc(C(=O)O)c1 | inactive |  |
| Nc1ccc(Cl)cc1Cl | inactive |  |
| c1cc(-c2ccncc2)ccn1 | inactive |  |
| O=C(O)c1ccccc1Nc1cccc(C(F)(F)F)c1 | inactive |  |
| c1ccc2cc(Nc3ccc(Nc4ccc5ccccc5c4)cc3)ccc2c1 | inactive |  |
| CCCCCCCCCC(=O)OC | inactive |  |
| CC1=CC2C3CC(C=C3C)C2C1 (stereo not given) | inactive |  |
| CC(=O)Oc1ccccc1C(=O)Nc1ncc([N+](=O)[O-])s1 | 15.7 µM (active) and 23.7 µM (active) |  |
| COC(=O)c1ccccc1 | inactive |  |
| c1ccc(Nc2ccccc2)cc1 |  | -10.2% (inactive) |
| NC=O | inactive |  |
| CC(C)CC(C)(O)C#CC(C)(O)CC(C)C (stereo not given) | inactive |  |
